According to the supplement of paper PMC12067093, “Discovery and optimisation of a covalent ligand for TRIM25 and its application to targeted protein ubiquitination” (Chemical Science, 2025):
About 21,000 targets were measured; listed, in parts, are those with the largest changes and a random draw of the rest.

Compound: Cc1cc(ccc1-c1ccccc1)C(=O)N1CCCN(CC1)C(=O)CCl [compound 10]
Assay: probe-labelled cysteine peptide fold change vs DMSO (competition) (log2 fold change); higher = less target engagement (more negative = stronger competition)
Settings: THP-1, incubation time: 4 h
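Also: competitive profiling in live THP-1 cells: cysteine peptides tagged with an iodoacetamide desthiobiotin (IA-DTB) probe, intensity after compound treatment relative to DMSO-treated cells.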

Target	probe-labelled cysteine peptide fold change (10 µM)	probe-labelled cysteine peptide fold change (50 µM)
RGPD3_A6NKT7_537_SWWDAVCTLIHR<|>RGPD8_O14715_537_SWWDAVCTLIHR<|>RGPD1_P0DJD0_528_SWWDAVCTLIHR<|>RGPD2_P0DJD1_536_SWWDAVCTLIHR<|>RANBP2_P49792_536_SWWDAVCTLIHR<|>RGPD4_Q7Z3J3_537_SWWDAVCTLIHR<|>RGPD6_Q99666_537_SWWDAVCTLIHR (UniProt Q7Z3J3+P49792+P0DJD1+Q99666+P0DJD0+O14715+A6NKT7)	-0.451	-0.14
RCSD1_Q6JBY9_181_RSQSDCGELGDFR (UniProt Q6JBY9)	-0.852	-1.19
PSMB3_P49720_19_NCVAIAADRR (UniProt P49720)	0.0313	0.234
PSMD11_O00231_257_YMLLCK (UniProt O00231)	0.248	0.241
RNF126_Q9BV68_13+16_YFCHCCSVEIVPR (UniProt Q9BV68)	-0.268	-1.16
PRPS2_P11908_165_NCIIVSPDAGGAKR (UniProt P11908)	0.121	-0.113
RGPD3_A6NKT7_141_LKEQLLDCEGEDGWNK<|>RGPD8_O14715_141_LKEQLLDCEGEDGWNK<|>RANBP2_P49792_141_LKEQLLDCEGEDGWNK<|>RGPD4_Q7Z3J3_141_LKEQLLDCEGEDGWNK (UniProt Q7Z3J3+P49792+O14715+A6NKT7)	-0.113	-0.334
PRKDC_P78527_2093_DPTVHDDVLELEMDELNRHECMAPLTALVK (UniProt P78527)	-0.156	-0.199
RNASEH1_O60930_191_AEIHAACK (UniProt O60930)	-0.0799	-0.155
PSMA7_O14818_91_ARVECQSHR (UniProt O14818)	-0.0556	0.107
RAD50_Q92878_133_CAEIDREMISSLGVSK (UniProt Q92878)	-0.195	-0.429
QRSL1_Q9H0R6_278_LCIGIPK (UniProt Q9H0R6)	0.155	0.0481
RABEPK_Q7Z6M1_36_VGHSCSYLPPVGNAK (UniProt Q7Z6M1)	-0.218	-0.0672
RDH13_Q8NBN7_30_DYVTGGACPSK (UniProt Q8NBN7)	-0.162	-0.083
PRKDC_P78527_1507_QCLPSLDLSCK (UniProt P78527)	0.0976	-1.07
PTPMT1_Q8WUK0_127+132_YQSLGQCVYVHCK (UniProt Q8WUK0)	0.0587	-0.0194
PRKCB_P05771_132+135_CDTCMMNVHKR (UniProt P05771)	-0.193	-0.881

Target	probe-labelled cysteine peptide fold change (10 µM)	probe-labelled cysteine peptide fold change (50 µM)
PRMT1_Q99873_103_DKVVLDVGSGTGILCMFAAK (UniProt Q99873)	-0.168	-0.709
PSMC3_P17980_240_ACAAQTK (UniProt P17980)	-0.0208	-0.0025
PTER_Q96BW5_196_VLQATAHAQAQLGCPVIIHPGR (UniProt Q96BW5)	0.2	0.329
PRPF8_Q6P2Q9_2116_KFICISDLR (UniProt Q6P2Q9)	0.0139	0.129
PSMC6_P62333_228_DHQPCIIFMDEIDAIGGR (UniProt P62333)	-0.0612	0.106
PXN_P49023_387_TWHPEHFVCTHCQEEIGSR (UniProt P49023)	-0.0992	-0.106
RAB33A_Q14088_135_MWIQECNGHAVPPLVPK (UniProt Q14088)	0.0206	0.0086
PSMD11_O00231_202_TTANAIYCPPK (UniProt O00231)	0.077	0.248
REEP5_Q00765_18_NCMTDLLAK (UniProt Q00765)	-0.872	-1.97
RAB29_O14966_127_CDLSPWAVSR (UniProt O14966)	-0.0495	0.0455
PRKDC_P78527_373_GYGLFAGPCK (UniProt P78527)	-0.037	0.131
RAI14_Q9P0K7_139_TALHYAAAQGCLQAVQILCEHK (UniProt Q9P0K7)	0.0635	-0.0217
QDPR_P09417_161_GAVHQLCQSLAGK (UniProt P09417)	0.0328	0.165
RAD54L2_Q9Y4B4_618_AFCVCCK (UniProt Q9Y4B4)	-0.173	-0.639
RBM25_P49756_132_LQAFGFCEYKEPESTLR (UniProt P49756)	-0.148	-0.0661
RANGAP1_P46060_169_ILAAALTECHRK (UniProt P46060)	-0.159	-0.379
PRR14L_Q5THK1_1483_DTESCTSPCLLGAPR (UniProt Q5THK1)	-0.528	-1.12
